{"source": "paper PMC13541613", "about": "“GHT-SELEX demonstrates unexpectedly high intrinsic sequence specificity and complex DNA binding of many human transcription factors”", "key": {"[1]": {"target": "ZNF721 full-length (Homo sapiens, UniProt Q8TF20-2 1-923)", "sequence (Q8TF20 other isoform, or with tags, fused parts or gaps)": "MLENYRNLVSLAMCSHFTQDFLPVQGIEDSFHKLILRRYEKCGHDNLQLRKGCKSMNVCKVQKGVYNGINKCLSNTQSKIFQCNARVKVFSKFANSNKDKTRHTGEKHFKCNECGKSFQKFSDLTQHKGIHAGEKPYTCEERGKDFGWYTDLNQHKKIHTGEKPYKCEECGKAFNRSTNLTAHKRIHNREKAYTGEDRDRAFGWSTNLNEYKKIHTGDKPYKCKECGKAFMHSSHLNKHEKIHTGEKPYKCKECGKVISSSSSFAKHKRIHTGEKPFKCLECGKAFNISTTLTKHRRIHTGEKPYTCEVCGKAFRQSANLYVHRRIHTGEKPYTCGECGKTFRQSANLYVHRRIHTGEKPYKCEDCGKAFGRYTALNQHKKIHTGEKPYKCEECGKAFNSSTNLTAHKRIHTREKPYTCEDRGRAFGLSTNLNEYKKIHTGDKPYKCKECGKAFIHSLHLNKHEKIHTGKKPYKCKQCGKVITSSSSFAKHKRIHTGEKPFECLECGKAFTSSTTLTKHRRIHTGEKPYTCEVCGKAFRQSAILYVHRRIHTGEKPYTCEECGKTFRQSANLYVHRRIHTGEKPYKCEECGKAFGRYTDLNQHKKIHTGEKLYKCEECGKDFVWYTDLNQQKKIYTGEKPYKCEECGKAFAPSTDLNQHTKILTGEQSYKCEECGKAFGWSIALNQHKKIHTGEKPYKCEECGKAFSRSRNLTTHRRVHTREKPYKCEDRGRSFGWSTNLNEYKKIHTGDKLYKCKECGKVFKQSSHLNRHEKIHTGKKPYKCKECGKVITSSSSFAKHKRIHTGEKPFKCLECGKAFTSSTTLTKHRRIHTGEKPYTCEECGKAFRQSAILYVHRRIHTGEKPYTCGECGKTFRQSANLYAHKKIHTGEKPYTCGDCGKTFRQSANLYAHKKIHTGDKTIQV", "test": "HT-SELEX; 20 mM HEPES pH 7, 140 mM KCl, 5 mM NaCl, 1 mM K2HPO4, 2 mM MgSO4, 100 uM EGTA, ZnSO4, 0.1% Tween20; room temperature, 1 h; high values mean tight binding", "conditions": "protein: ivt; tags: eGFP (N-terminal); dsDNA, one strand shown", "how_it_was_run": "(§1)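 Full-length or DNA-binding-domain forms of a tagged transcription factor were produced in HEK293 lysate or cell-free extract and immobilised on beads. Incubation with a randomized 40-base DNA library ran for 1 h at room temperature in HEPES/KCl low-stringency buffer with Tween20, after which bound DNA was washed, heat-eluted, PCR-amplified over successive cycles and Illumina-sequenced. Binding strength is given as the relative k-mer count in selected reads, higher for tighter binding.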"}, "[2]": {"target": "ZNF721 DBD2 (Homo sapiens, UniProt Q8TF20-2 395-923)", "sequence (Q8TF20 383-911)": "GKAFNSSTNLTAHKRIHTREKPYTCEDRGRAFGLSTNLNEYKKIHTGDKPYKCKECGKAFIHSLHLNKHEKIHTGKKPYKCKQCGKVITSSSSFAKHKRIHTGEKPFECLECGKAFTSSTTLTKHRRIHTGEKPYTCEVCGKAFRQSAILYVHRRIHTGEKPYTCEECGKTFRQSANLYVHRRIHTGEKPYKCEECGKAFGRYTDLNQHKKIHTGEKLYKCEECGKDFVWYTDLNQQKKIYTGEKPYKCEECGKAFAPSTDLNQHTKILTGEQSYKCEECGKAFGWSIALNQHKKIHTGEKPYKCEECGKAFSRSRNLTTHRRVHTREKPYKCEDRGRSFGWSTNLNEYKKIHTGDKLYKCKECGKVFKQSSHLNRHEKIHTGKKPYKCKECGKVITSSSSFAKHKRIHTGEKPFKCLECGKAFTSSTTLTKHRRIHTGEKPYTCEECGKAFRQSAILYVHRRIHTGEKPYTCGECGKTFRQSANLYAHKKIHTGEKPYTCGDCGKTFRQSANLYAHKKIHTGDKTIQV", "test": "HT-SELEX; 20 mM HEPES pH 7, 140 mM KCl, 5 mM NaCl, 1 mM K2HPO4, 2 mM MgSO4, 100 uM EGTA, ZnSO4, 0.1% Tween20; room temperature, 1 h; high values mean tight binding", "conditions": "protein: ivt; tags: eGFP (N-terminal); dsDNA, one strand shown", "how_it_was_run": "as §1"}}, "data": [{"sequence": "ACAGCATCCC", "values": [{"measurement": "binding signal", "setting": "[1]", "value": 0.114, "unit": "relative 10-mer count"}, {"measurement": "binding signal", "setting": "[2]", "value": 0.088, "unit": "relative 10-mer count"}]}, {"sequence": "AAAAACAGGA", "values": [{"measurement": "binding signal", "setting": "[1]", "value": 0.104, "unit": "relative 10-mer count"}, {"measurement": "binding signal", "setting": "[2]", "value": 0.113, "unit": "relative 10-mer count"}]}, {"sequence": "TAAAACAGCA", "values": [{"measurement": "binding signal", "setting": "[1]", "value": 0.152, "unit": "relative 10-mer count"}, {"measurement": "binding signal", "setting": "[2]", "value": 0.177, "unit": "relative 10-mer count"}]}, {"sequence": "CCGAAAACAG", "values": [{"measurement": "binding signal", "setting": "[1]", "value": 0.111, "unit": "relative 10-mer count"}, {"measurement": "binding signal", "setting": "[2]", "value": 0.217, "unit": "relative 10-mer count"}]}, {"sequence": "ACTGTTTTTC", "values": [{"measurement": "binding signal", "setting": "[1]", "value": 0.135, "unit": "relative 10-mer count"}, {"measurement": "binding signal", "setting": "[2]", "value": 0.17, "unit": "relative 10-mer count"}]}, {"sequence": "AAACAGCGTC", "values": [{"measurement": "binding signal", "setting": "[1]", "value": 0.206, "unit": "relative 10-mer count"}, {"measurement": "binding signal", "setting": "[2]", "value": 0.277, "unit": "relative 10-mer count"}]}, {"sequence": "ACAGTGTCTC", "values": [{"measurement": "binding signal", "setting": "[1]", "value": 0.106, "unit": "relative 10-mer count"}, {"measurement": "binding signal", "setting": "[2]", "value": 0.236, "unit": "relative 10-mer count"}]}, {"sequence": "GAGACACTGC", "values": [{"measurement": "binding signal", "setting": "[1]", "value": 0.113, "unit": "relative 10-mer count"}, {"measurement": "binding signal", "setting": "[2]", "value": 0.128, "unit": "relative 10-mer count"}]}, {"sequence": "AAACAGGGTA", "values": [{"measurement": "binding signal", "setting": "[1]", "value": 0.175, "unit": "relative 10-mer count"}, {"measurement": "binding signal", "setting": "[2]", "value": 0.22, "unit": "relative 10-mer count"}]}, {"sequence": "AACAGCATGC", "values": [{"measurement": "binding signal", "setting": "[1]", "value": 0.113, "unit": "relative 10-mer count"}, {"measurement": "binding signal", "setting": "[2]", "value": 0.163, "unit": "relative 10-mer count"}]}, {"sequence": "CAGCATGCCC", "values": [{"measurement": "binding signal", "setting": "[1]", "value": 0.121, "unit": "relative 10-mer count"}, {"measurement": "binding signal", "setting": "[2]", "value": 0.244, "unit": "relative 10-mer count"}]}, {"sequence": "AGAAAAACAG", "values": [{"measurement": "binding signal", "setting": "[1]", "value": 0.178, "unit": "relative 10-mer count"}, {"measurement": "binding signal", "setting": "[2]", "value": 0.208, "unit": "relative 10-mer count"}]}, {"sequence": "AAACACTGTT", "values": [{"measurement": "binding signal", "setting": "[1]", "value": 0.135, "unit": "relative 10-mer count"}, {"measurement": "binding signal", "setting": "[2]", "value": 0.266, "unit": "relative 10-mer count"}]}, {"sequence": "GAAACACTGC", "values": [{"measurement": "binding signal", "setting": "[1]", "value": 0.118, "unit": "relative 10-mer count"}, {"measurement": "binding signal", "setting": "[2]", "value": 0.188, "unit": "relative 10-mer count"}]}, {"sequence": "ACAGTGTTGC", "values": [{"measurement": "binding signal", "setting": "[1]", "value": 0.13, "unit": "relative 10-mer count"}, {"measurement": "binding signal", "setting": "[2]", "value": 0.341, "unit": "relative 10-mer count"}]}, {"sequence": "ACAGCATATC", "values": [{"measurement": "binding signal", "setting": "[1]", "value": 0.126, "unit": "relative 10-mer count"}, {"measurement": "binding signal", "setting": "[2]", "value": 0.174, "unit": "relative 10-mer count"}]}, {"sequence": "CTGTTTTTTC", "values": [{"measurement": "binding signal", "setting": "[1]", "value": 0.357, "unit": "relative 10-mer count"}, {"measurement": "binding signal", "setting": "[2]", "value": 0.365, "unit": "relative 10-mer count"}]}, {"sequence": "AAGCAGTGTA", "values": [{"measurement": "binding signal", "setting": "[1]", "value": 0.142, "unit": "relative 10-mer count"}, {"measurement": "binding signal", "setting": "[2]", "value": 0.18, "unit": "relative 10-mer count"}]}, {"sequence": "AAACGCTGTT", "values": [{"measurement": "binding signal", "setting": "[1]", "value": 0.236, "unit": "relative 10-mer count"}, {"measurement": "binding signal", "setting": "[2]", "value": 0.44, "unit": "relative 10-mer count"}]}, {"sequence": "ACAAAACAGC", "values": [{"measurement": "binding signal", "setting": "[1]", "value": 0.249, "unit": "relative 10-mer count"}, {"measurement": "binding signal", "setting": "[2]", "value": 0.272, "unit": "relative 10-mer count"}]}, {"sequence": "AAACACTGCT", "values": [{"measurement": "binding signal", "setting": "[1]", "value": 0.109, "unit": "relative 10-mer count"}, {"measurement": "binding signal", "setting": "[2]", "value": 0.18, "unit": "relative 10-mer count"}]}, {"sequence": "CACAAAACAG", "values": [{"measurement": "binding signal", "setting": "[1]", "value": 0.147, "unit": "relative 10-mer count"}, {"measurement": "binding signal", "setting": "[2]", "value": 0.156, "unit": "relative 10-mer count"}]}, {"sequence": "GCAACACTGC", "values": [{"measurement": "binding signal", "setting": "[1]", "value": 0.135, "unit": "relative 10-mer count"}, {"measurement": "binding signal", "setting": "[2]", "value": 0.238, "unit": "relative 10-mer count"}]}, {"sequence": "AAACAGCATC", "values": [{"measurement": "binding signal", "setting": "[1]", "value": 0.208, "unit": "relative 10-mer count"}, {"measurement": "binding signal", "setting": "[2]", "value": 0.21, "unit": "relative 10-mer count"}]}, {"sequence": "AAACAGTGTT", "values": [{"measurement": "binding signal", "setting": "[1]", "value": 0.338, "unit": "relative 10-mer count"}, {"measurement": "binding signal", "setting": "[2]", "value": 0.546, "unit": "relative 10-mer count"}]}, {"sequence": "CAGAAAACAG", "values": [{"measurement": "binding signal", "setting": "[1]", "value": 0.147, "unit": "relative 10-mer count"}, {"measurement": "binding signal", "setting": "[2]", "value": 0.264, "unit": "relative 10-mer count"}]}, {"sequence": "ACAGCATGAC", "values": [{"measurement": "binding signal", "setting": "[1]", "value": 0.209, "unit": "relative 10-mer count"}, {"measurement": "binding signal", "setting": "[2]", "value": 0.295, "unit": "relative 10-mer count"}]}, {"sequence": "CCCTGTTTTC", "values": [{"measurement": "binding signal", "setting": "[1]", "value": 0.162, "unit": "relative 10-mer count"}, {"measurement": "binding signal", "setting": "[2]", "value": 0.186, "unit": "relative 10-mer count"}]}, {"sequence": "CGCTGTTTTA", "values": [{"measurement": "binding signal", "setting": "[1]", "value": 0.126, "unit": "relative 10-mer count"}, {"measurement": "binding signal", "setting": "[2]", "value": 0.174, "unit": "relative 10-mer count"}]}, {"sequence": "GCTGTTTTTA", "values": [{"measurement": "binding signal", "setting": "[1]", "value": 0.135, "unit": "relative 10-mer count"}, {"measurement": "binding signal", "setting": "[2]", "value": 0.204, "unit": "relative 10-mer count"}]}, {"sequence": "CACTGTTTTC", "values": [{"measurement": "binding signal", "setting": "[1]", "value": 0.15, "unit": "relative 10-mer count"}, {"measurement": "binding signal", "setting": "[2]", "value": 0.248, "unit": "relative 10-mer count"}]}, {"sequence": "CAGCATGACC", "values": [{"measurement": "binding signal", "setting": "[1]", "value": 0.229, "unit": "relative 10-mer count"}, {"measurement": "binding signal", "setting": "[2]", "value": 0.437, "unit": "relative 10-mer count"}]}, {"sequence": "AAACAGCATT", "values": [{"measurement": "binding signal", "setting": "[1]", "value": 0.17, "unit": "relative 10-mer count"}, {"measurement": "binding signal", "setting": "[2]", "value": 0.254, "unit": "relative 10-mer count"}]}, {"sequence": "CCAAAAACAG", "values": [{"measurement": "binding signal", "setting": "[1]", "value": 0.108, "unit": "relative 10-mer count"}, {"measurement": "binding signal", "setting": "[2]", "value": 0.144, "unit": "relative 10-mer count"}]}, {"sequence": "ATGCTGTTTC", "values": [{"measurement": "binding signal", "setting": "[1]", "value": 0.143, "unit": "relative 10-mer count"}, {"measurement": "binding signal", "setting": "[2]", "value": 0.178, "unit": "relative 10-mer count"}]}, {"sequence": "AAACAGCAGC", "values": [{"measurement": "binding signal", "setting": "[1]", "value": 0.122, "unit": "relative 10-mer count"}, {"measurement": "binding signal", "setting": "[2]", "value": 0.135, "unit": "relative 10-mer count"}]}, {"sequence": "CAGTGTTACC", "values": [{"measurement": "binding signal", "setting": "[1]", "value": 0.128, "unit": "relative 10-mer count"}, {"measurement": "binding signal", "setting": "[2]", "value": 0.259, "unit": "relative 10-mer count"}]}, {"sequence": "GAAAAACAGC", "values": [{"measurement": "binding signal", "setting": "[1]", "value": 0.265, "unit": "relative 10-mer count"}, {"measurement": "binding signal", "setting": "[2]", "value": 0.324, "unit": "relative 10-mer count"}]}, {"sequence": "AAACAGGGTT", "values": [{"measurement": "binding signal", "setting": "[1]", "value": 0.271, "unit": "relative 10-mer count"}, {"measurement": "binding signal", "setting": "[2]", "value": 0.368, "unit": "relative 10-mer count"}]}, {"sequence": "AAAGCAGTGT", "values": [{"measurement": "binding signal", "setting": "[1]", "value": 0.513, "unit": "relative 10-mer count"}, {"measurement": "binding signal", "setting": "[2]", "value": 0.632, "unit": "relative 10-mer count"}]}]}
